The results in this text go back to article PMC7819943, “Rice protein-binding microarrays: a tool to detect cis-acting elements near promoter regions in rice”.

The full ranking holds about 68,000 sequences; the median of “fluorescence intensity (a.u.)” is about 9,100, and the highest 2% start at about 16,000. This excerpt belongs to a sample that is enriched for the highest values.

Sequence of OsWRKY34 (Q0JBA9 entry or part of it): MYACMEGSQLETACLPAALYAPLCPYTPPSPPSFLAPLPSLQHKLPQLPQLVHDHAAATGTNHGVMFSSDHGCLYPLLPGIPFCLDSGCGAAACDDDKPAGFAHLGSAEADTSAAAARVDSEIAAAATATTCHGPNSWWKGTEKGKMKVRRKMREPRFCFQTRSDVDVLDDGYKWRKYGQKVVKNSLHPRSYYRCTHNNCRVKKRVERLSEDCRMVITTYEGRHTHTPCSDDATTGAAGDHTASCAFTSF

This experiment has as its target OsWRKY34 (Oryza sativa, UniProt Q0JBA9 1-250). In words: protein-binding microarray (RPBM); PBS, 2% BSA, 51.3 ng/ul salmon testes DNA, 50 uM zinc acetate, 200 nM TF, 25 C, 1 h; high values mean tight binding. To be noted: protein: recombinant; tags: N-terminal polyhistidine and DsRed monomer fusion (pET32a); label: CyDye5-dUTP incorporated in the synthesized complementary strand; 3' TTTTT single-stranded linker to array surface; dsDNA, one strand shown. The essentials:
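Ni–NTA purification followed expression in E. coli BL21-CodonPlus of transcription factors fused N-terminally to a polyhistidine tag and DsRed. At 200 nM in PBS with 2% BSA, salmon testes DNA and 50 µM zinc acetate, the protein was incubated for 1 h at 25 °C with a custom Agilent array that had been primer-extended with Cy5-dUTP and blocked with 2% BSA. After washing, the array was read on an Axon 4000B scanner. The binding signal is per-feature fluorescence intensity in arbitrary units.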
In the case of “TTCTTCTTGGTGGTGGTGGGGCCTGGAAACTATGTGACTTCGGAGTCACCTAGTGCAG”, the binding signal was 18200 fluorescence intensity (a.u.). In the case of “ATTTGTGATGTGGATTTGGGGTGTTACTTTGATTTGGGGACGGAGTCACCTAGTGCAG” it was 12900 fluorescence intensity (a.u.). In the case of “TGCCAGCACAAATCTCGAAGCACATCCAATGATCCAAGACCGGAGTCACCTAGTGCAG” it was 9540 fluorescence intensity (a.u.). In the case of “AAATGTGGTTTTGATGGTTTCCAACATATATTTATCGGTTCGGAGTCACCTAGTGCAG” it was 8570 fluorescence intensity (a.u.); in that of “ACATTGTTCTCTCTTTTACGGCCTTTTTTTTTTCTGAATTCGGAGTCACCTAGTGCAG”, 17900 fluorescence intensity (a.u.). Take “TTTCTTGATTAGGGTTTGAATTCATATTACTAACTTTCCTCGGAGTCACCTAGTGCAG”: the binding signal was 8450 fluorescence intensity (a.u.). With “AGCTTGGTTTCTGGGTTGGGTTGGGTTTGGTTGCGTTGCGCGGAGTCACCTAGTGCAG” the figure was 22700 fluorescence intensity (a.u.); with “CCTTCTCGGGCTTTGTTGTACGTATGCGTCTCGTGTTGGGCGGAGTCACCTAGTGCAG”, 8780 fluorescence intensity (a.u.); with “CTCGCCATCTCTGCCGCCGGTCCGCCGCCTCGCTCGCTCGCGGAGTCACCTAGTGCAG”, 9470 fluorescence intensity (a.u.). As to “GGCCCATCTGACCAAGCCCAGCTCGCGTCGTCGTGTTGATCGGAGTCACCTAGTGCAG”, the binding signal is 8930 fluorescence intensity (a.u.). With “TTGCTCTCCTCTCTGGATTGATGTGTTCGTTTGGCCATTCCGGAGTCACCTAGTGCAG” the figure was 8940 fluorescence intensity (a.u.); with “GGAGGGAGTAGTATATTGGGGATTTTCAGTTGGGTCTGGGCGGAGTCACCTAGTGCAG”, 14200 fluorescence intensity (a.u.); with “AATCCCCGCACGCGTCTTTACTTCGCCTTCGTCTTTCCTCCGGAGTCACCTAGTGCAG”, 9340 fluorescence intensity (a.u.). With “CGTCGCCGCCGCCGGCGTCTTCTCCACCTCCTCCGCGCCGCGGAGTCACCTAGTGCAG” the figure was 8030 fluorescence intensity (a.u.); with “TGTTTTCACTTTCCTCTTCAGTCTTCTTCCTTCTTTCGTTCGGAGTCACCTAGTGCAG”, 9140 fluorescence intensity (a.u.); with “TGCTCAACATCCATCTTTCTTTCTTTCTTTTTCTCTTTTTCGGAGTCACCTAGTGCAG”, 11300 fluorescence intensity (a.u.). In the case of “TTTTATTCAATATATGTATATAGGTATCTTTGGTTGTTTTCGGAGTCACCTAGTGCAG” it was 8320 fluorescence intensity (a.u.).

For “GTTGCAAAAGAGGCCTCTGACATGGTTCTTGCTGATGACACGGAGTCACCTAGTGCAG”, the binding signal is 8450 fluorescence intensity (a.u.). With “GGGAGAGGTGGAGACCAGGAGGTGGGGTGGCGGAGGTCATCGGAGTCACCTAGTGCAG”, the binding signal is 14300 fluorescence intensity (a.u.). As to “ATGCTTGCTTGCCTGCCTTATCTGCGTCTTGAATTGCATCCGGAGTCACCTAGTGCAG”, the binding signal was 10100 fluorescence intensity (a.u.). With “TTGCATTTGAAGACATGTAGTGTGTAGGGTGGGTTCTATTCGGAGTCACCTAGTGCAG” the figure was 13500 fluorescence intensity (a.u.); with “CACACACACCGATCTTTTCATTCATTCTTTTCTTTCTTTTCGGAGTCACCTAGTGCAG”, 18700 fluorescence intensity (a.u.); with “TCCGTGTCCAATGTTTGACCATCCGTCTTATTTAAAAAAACGGAGTCACCTAGTGCAG”, 8070 fluorescence intensity (a.u.). With “GCTGCACAGCTAGTCAACACAAGCTAGTCAAACCGTTGACCGGAGTCACCTAGTGCAG” the figure was 19200 fluorescence intensity (a.u.); with “GGGTTCTTTCTGTAGTAGGGGTTTTTCTTTGTTTTCTCTTCGGAGTCACCTAGTGCAG”, 17700 fluorescence intensity (a.u.); with “ACTGTTCATTGTTGATGGCCTTTTCCAAAAACTAGAAAAGCGGAGTCACCTAGTGCAG”, 8460 fluorescence intensity (a.u.). In the case of “AGCGCTACTCCACATCTGTTTGCTCGTGCTCTCCGGATCTCGGAGTCACCTAGTGCAG” it was 8550 fluorescence intensity (a.u.); in that of “ATGGTGGGTCTTTTGCTTCTATCTTCTTCTATGCATGAAACGGAGTCACCTAGTGCAG”, 10400 fluorescence intensity (a.u.). Consider “CAAAACAGCCGCGTTTTGGCTCACTAGTCACTTGTTTGACCGGAGTCACCTAGTGCAG”, for which the binding signal was 9710 fluorescence intensity (a.u.).

For “CACTTACACTTTCATTTTCGCTTCATGTAAAATAGTCAACCGGAGTCACCTAGTGCAG”, the binding signal was 8980 fluorescence intensity (a.u.). In the case of “GTTGACTTTTTTTTAAACATGTTTGACCATTCATCTTATTCGGAGTCACCTAGTGCAG”, the binding signal was 11100 fluorescence intensity (a.u.). “TCCTACACCACCCCGTTCTCGCGCCCATCGATCCAACCGACGGAGTCACCTAGTGCAG”: the binding signal was 8920 fluorescence intensity (a.u.). In the case of “CTCCGTTTTTTAATAGATGACGCCGTTGACTTTTTCTCACCGGAGTCACCTAGTGCAG” it was 27800 fluorescence intensity (a.u.); in that of “GGCCATCATCATTTGTTCCTCATCTTACTCTAGCTTCTCCCGGAGTCACCTAGTGCAG”, 9470 fluorescence intensity (a.u.). In the case of “GCTCAGCTCTTCACTTCTGCTGCATTCACACCACCACACTCGGAGTCACCTAGTGCAG” it was 9310 fluorescence intensity (a.u.). In the case of “GTCATATGGCACCATGCTTGCTCTCCACTCTTCAATCAGTCGGAGTCACCTAGTGCAG” it was 9490 fluorescence intensity (a.u.); in that of “GTAATGGCATATTTGCAATTATCCCTTTGTTTATTTATTTCGGAGTCACCTAGTGCAG”, 8510 fluorescence intensity (a.u.); in that of “GACATAAGTTTATTATCTATATCCATAGTACGTTTAATCCCGGAGTCACCTAGTGCAG”, 10100 fluorescence intensity (a.u.).

Regarding “CCCCACATCTTTTGCTAGCATGCCCCTACCCATTCATATTCGGAGTCACCTAGTGCAG”, the binding signal was 10500 ± 300 fluorescence intensity (a.u.). In the case of “GTATACCTGCGCGTATACGGATGTTTTCGGCGTACATTAACGGAGTCACCTAGTGCAG” it was 8390 fluorescence intensity (a.u.); in that of “CAATCACATCCGCGCGCATTTGGCCTGCGCCTTCAAATTTCGGAGTCACCTAGTGCAG”, 12700 fluorescence intensity (a.u.). With “CCATCGCTGTCGCCAATTTATATTCTTTCTTAATCTCGACCGGAGTCACCTAGTGCAG” the figure was 9220 fluorescence intensity (a.u.).
